# “And” between values parts separate entries of the source, which are not always exact repeats. Identical values can stand only once. Results filed as inconclusive are left out. A call without a number means that no potency is given here. Unmarked numbers belong to inactive results. The source made the active and inactive calls. The call rests on the fitted dose curve; in most records, active means well fitted inhibition curve with a large enough effect; inconclusive means small, poorly fitted or top-dose-only effect; inactive means flat fitted curve, though single readings scatter.
# Tests used:
# [1] = test system: CRL-7250; assay: qHTS assay to identify novel small-molecules to repurpose for Merkel cell carcinoma treatment (AID 1296009); details: MCC and control cell lines, CellTiter-Glo viability, 72 h; at 44.8 µM (top of the series) unless noted; further: potency means the concentration at half of the fitted maximal effect
# Outline: (§1)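 72 hr, 37 degree celsius; NPC 8-pt / MIPE 11-pt dose response; compound pinned in DMSO; CellTiter-Glo, 10 min RT, luminescence; normalized to no-cell and DMSO controls.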
# [2] = test system: SC27B; assay: qHTS profiling for inhibitors of Plasmodium falciparum proliferation (AID 504749); further: potency means the concentration at half of the fitted maximal effect; details: P. falciparum in erythrocytes, SYBR Green DNA, 72 h; series mostly up to 28.7 µM
# Outline: (§2)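 Infected RBCs, 0.3% parasitemia/2.5% Hct final; cpd 72 h, 37 C, 5% CO2; lysis buffer with saponin/triton/SYBR Green I, o/n RT dark; FI 485/535; norm. to artemisinin (0.29 uM) and DMSO.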
# [3] = test system: TAB109; assay: as above; details: P. falciparum in erythrocytes, SYBR Green DNA, 72 h; series mostly up to 28.7 µM
# Outline: as §2
# [4] = test system: TAB165; assay: as above; details: P. falciparum in erythrocytes, SYBR Green DNA, 72 h; series mostly up to 28.7 µM
# Outline: as §2
# [5] = test system: W2; assay: as above; details: P. falciparum in erythrocytes, SYBR Green DNA, 72 h; series mostly up to 28.7 µM
# Outline: as §2
# [6] = test system: KB-3-1; assay: Cytotoxic Profiling of Annotated Libraries Using Quantitative High-Throughput Screening (AID 1296008); details: Five cell lines viability, CellTiter-Glo ATP luminescence, 48-72 h; max response: active compounds read low
# Outline: (§3)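 Cytotoxicity was measured as CellTiter-Glo ATP luminescence, read after 10 min at room temperature. Compound treatment of the cells lasted 48 or 72 hr at 37 degrees Celsius in a qHTS format.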
# [7] = test system: TAB113; assay: qHTS profiling for inhibitors of Plasmodium falciparum proliferation (AID 504749); further: potency means the concentration at half of the fitted maximal effect; details: P. falciparum in erythrocytes, SYBR Green DNA, 72 h; series mostly up to 28.7 µM
# Outline: as §2
# [8] = test system: HaCat; assay: Cytotoxic Profiling of Annotated Libraries Using Quantitative High-Throughput Screening (AID 1296008); details: Five cell lines viability, CellTiter-Glo ATP luminescence, 48-72 h; max response: active compounds read low
# Outline: as §3
# [9] = test system: NIH3T3; assay: as above; details: Five cell lines viability, CellTiter-Glo ATP luminescence, 48-72 h; max response: active compounds read low
# Outline: as §3
# [10] = test system: HEK293T; assay: qHTS assay to identify novel small-molecules to repurpose for Merkel cell carcinoma treatment (AID 1296009); details: MCC and control cell lines, CellTiter-Glo viability, 72 h; at 44.8 µM (top of the series) unless noted; further: potency means the concentration at half of the fitted maximal effect
# Outline: as §1
# [11] = test system: MCC-13; assay: as above; details: MCC and control cell lines, CellTiter-Glo viability, 72 h; series mostly up to 46 µM
# Outline: as §1
# [12] = test system: MKL-1; assay: as above; details: MCC and control cell lines, CellTiter-Glo viability, 72 h; series mostly up to 46 µM
# Outline: as §1
# [13] = test system: MKL-2; assay: as above; details: MCC and control cell lines, CellTiter-Glo viability, 72 h; series mostly up to 46 µM
# Outline: as §1
# [14] = test system: UISO; assay: as above; details: MCC and control cell lines, CellTiter-Glo viability, 72 h; series mostly up to 46 µM
# Outline: as §1
# [15] = test system: WaGa; assay: as above; details: MCC and control cell lines, CellTiter-Glo viability, 72 h; series mostly up to 46 µM
# Outline: as §1
# [16] = test system: MCC-26; assay: as above; details: MCC and control cell lines, CellTiter-Glo viability, 72 h; series mostly up to 46 µM
# Outline: as §1
# [17] = test system: HACAT; assay: as above; details: MCC and control cell lines, CellTiter-Glo viability, 72 h; at 44.8 µM (top of the series) unless noted
# Outline: as §1
# Further: nearly all actives have a fitted effect of over 60% in size.
compound,measurement,setting,value
Cc1ccc(C(C)C)c(O)c1,outcome,[1],inactive
CN1C(=O)CC(=O)N(c2ccccc2)c2cc(Cl)ccc21,Potency,[2],inactive
same,Potency,[3],inactive
same,Potency,[4],inactive
same,Potency,[5],inactive
same,max response,[6],9.14%
COC(=O)[C@@H]1[C@H]2C[C@H]3c4[nH]c5ccccc5c4CCN3C[C@@H]2CC[C@@H]1O,outcome,[1],inactive
CCC(C)(C)c1ccc(O)cc1,Potency,[2],inactive
same,Potency,[3],inactive
same,Potency,[7],inactive
same,Potency,[4],inactive
same,Potency,[5],inactive
same,max response,[8],2.15%
same,max response,[6],14.4%
same,max response,[9],3.56%
same,outcome,[10],inactive
same,outcome,[11],inactive
same,Potency,[12],inactive
same,Potency,[13],inactive
same,Potency,[14],inactive
same,Potency,[15],inactive
CN[C@@H](C)Cc1ccccc1,max response,[6],-3.3%
Cc1nnc2n1-c1ccc(Cl)cc1C(c1ccccc1)=NC2,Potency,[2],inactive
same,Potency,[7],inactive
same,Potency,[4],inactive
same,Potency,[5],4780 nM (active)
same,max response,[6],-2.21%
C[C@@H]1CC2=CC(=O)CC[C@@H]2[C@H]2CC[C@@]3(C)[C@@H](CC[C@]3(C)O)[C@@H]21,max response,[8],-11%
same,max response,[9],-27.8%
same,outcome,[11],inactive
same,Potency,[16],inactive
same,Potency,[12],inactive
same,Potency,[13],inactive
same,Potency,[14],inactive
same,Potency,[15],inactive
CC(C(=O)O)c1ccc2c(c1)CC(=O)c1ccccc1S2 (configuration not stated),outcome,[1],inactive
NNC(=O)c1ccncc1,outcome,[1],inactive
Nc1ccn(C[C@@H](CO)OCP(=O)(O)O)c(=O)n1,max response,[6],-9.56%
COc1cccc(C(=O)CCN[C@@H](C)[C@H](O)c2ccccc2)c1,outcome,[8],inactive
same,max response,[6],25.7%
same,max response,[9],-18.8%
same,outcome,[17],inactive
same,outcome,[11],inactive
same,Potency,[16],inactive
same,Potency,[13],15000 nM (active)
CN1C[C@H](C(=O)N[C@]2(C)O[C@@]3(O)[C@@H]4CCCN4C(=O)[C@H](Cc4ccccc4)N3C2=O)C=C2c3cccc4[nH]cc(c34)C[C@H]21,Potency,[2],708 nM (active)
same,Potency,[3],1120 nM (active)
same,Potency,[7],794 nM (active)
same,Potency,[4],447 nM (active)
same,Potency,[5],53.6 nM (active)
same,max response,[6],-3.72%
Cc1nnc2n1-c1ccc(Cl)cc1C(c1ccccc1Cl)=NC2,max response,[6],1.66%
COC(=O)C(c1ccccc1)C1CCCCN1 (configuration not stated),Potency,[2],inactive
same,Potency,[3],inactive
same,Potency,[7],inactive
same,Potency,[4],inactive
same,Potency,[5],4260 nM (active)
same,max response,[6],5.58%
CN=C1CN(O)C(c2ccccc2)=c2cc(Cl)ccc2=N1,max response,[6],-12.7% and 2.13%
CC(C)[C@H]1C(=O)N2CCC[C@H]2[C@]2(O)O[C@](NC(=O)[C@@H]3C[C@@H]4c5cccc6[nH]cc(c56)C[C@H]4N(C)C3)(C(C)C)C(=O)N12,max response,[6],22.9%
C[C@](O)(CS(=O)(=O)c1ccc(F)cc1)C(=O)Nc1ccc(C#N)c(C(F)(F)F)c1,Potency,[2],inactive
same,Potency,[7],inactive
same,Potency,[4],inactive
same,Potency,[5],inactive
same,outcome,[8],inactive
same,max response,[6],5.52%
same,max response,[9],-9.3%
same,outcome,[17],inactive
same,outcome,[11],inactive
same,Potency,[12],inactive
same,Potency,[13],23500 nM (active)
same,Potency,[15],13200 nM (active)
